WRN helicase inh-1 = WRN helicase (human) inhibition. Q14191. WRN helicase unwinding, fluorescent forked duplex, kinetic. Potency, µM (highest dose often 114 µM), hits mostly inhibitors. 360,000 compounds, 0.46% hits. AID 651768; also: nearly all actives have a fitted effect of over 55% in size
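Fluorescence dequenching readout, ex 525 nm/em 598 nm, kinetic mode: forked duplex DNA (100 nM final) with adjacent fluorophore and quencher unwound by WRN (20 nM final) with 2 mM ATP. Compound preincubation 15 min, room temperature.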
APE1 inh = APE1 (human) endonuclease inhibition. Potency, µM (series often up to 65.8 µM), actives largely listed as inhibitors. recombinant APE1, TAMRA/BHQ-2 abasic DNA cleavage fluorescence. AID 2517. P27695. 350,000 compounds, 0.35% hits; also: nearly all actives have a fitted effect of over 55% in size
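Step 1: APE1 (0.75 nM) with compound, 15 min RT. Step 2: add 50 nM fluorophore/quencher THF duplex. Step 3: three fluorescence reads 60 s apart (525/598 nm); read 3 minus read 1 = reaction progress.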
BLM helicase inh-1 = blocks DNA unwinding by human BLM helicase. Potency, µM (top dose mostly 56.1 µM), usual class: inhibitors. recombinant BLM DNA unwinding, fluorescence dequenching. P54132. 350,000 compounds, 0.2% hits. AID 2528; also: nearly all actives have a fitted effect of over 35% in size
RECQ1 inh = RECQ1 (human) helicase inhibition; P46063; RECQ1 DNA unwinding, red fluorescence kinetic read; Potency, µM (highest dose often 57.3 µM), actives largely listed as inhibitors; 240,000 compounds, 0.54% hits; AID 2549; also: nearly all actives have a fitted effect of over 30% in size
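RECQ1T1 50 nM; forked duplex (20 bp + 30-nt ss tails) 200 nM, ATP 2 mM final; pH 8.0, 2 mM MgCl2, 2.5 ug/ml poly(dI-dC); 15 min compound preincubation; discontinuous kinetic read over 2 h at RT.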
FEN1 inh = human FEN1 inhibition. P39748. Recombinant FEN1 flap cleavage, fluorescence, 15 min. Potency, µM (top dose mostly 114 µM), usual class: inhibitors. 390,000 compounds, 0.35% hits. AID 588795; also: nearly all actives have a fitted effect of over 65% in size
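Concentration–response screening of FEN1 (10 nM): 15 min compound preincubation at room temperature, reaction started with 50 nM substrate and read at 0 and 15 min. Corrected, normalized data were fitted by a four-parameter Hill equation.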
WRN helicase inh-2 = confirmation of human WRN helicase inhibitors; 610 compounds, 63% hits; shares compounds with WRN helicase inh-1; Potency, µM (doses to about 57.1 µM), hits mostly inhibitors; WRN helicase DNA unwinding, fluorescence kinetic; also: nearly all actives have a fitted effect of over 65% in size
TO DNA binding = DNA binding via thiazole orange displacement | Potency, µM (highest dose often 57.1 µM), most hits filed as inhibitors | AID 720499 | thiazole orange DNA binding displacement, fluorescence | 610 compounds, 10% hits | shares compounds with WRN helicase inh-1;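 also: drop in dye fluorescence marks compound binding to DNA; nearly all actives have a fitted effect of over 60% in size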
BLM helicase inh-2 = counter-screen for WRN helicase inhibitors: human BLM helicase inhibition. AID 720503. Recombinant BLM helicase DNA unwinding, red fluorescence. 610 compounds, 60% hits. shares compounds with WRN helicase inh-1. Potency, µM (doses to about 57.1 µM), hits mostly inhibitors; also: nearly all actives have a fitted effect of over 60% in size
A number is an active result; - = inactive; ? = inconclusive; . = no result shown. Only some compounds are listed: those with a hit (about 0.87% of all), similar ones and a draw of the others. Calls follow the shape of the dose curve; as a rule, active = well fitted curve in the direction sought with a large enough effect; inconclusive = small, poorly fitted or top-dose-only effect, or another doubt; inactive = no such curve, though single readings can be large; an effect the other way counts as inactive or inconclusive.

SMILES	WRN helicase inh-1	APE1 inh	BLM helicase inh-1	RECQ1 inh	FEN1 inh	WRN helicase inh-2	TO DNA binding	BLM helicase inh-2
CC(C)(C)N(Cc1ccc2c(c1)OCO2)C(=O)/C=C\S(=O)c1ccccc1 (centres undefined)	?	.	.	.	-	12.1µM	-	24.1µM
C=CCN1C(=O)/C(=C2/Sc3ccccc3N2CCCS(=O)(=O)O)SC1=S	?	?	-	-	?	21.5µM	-	21.5µM
CCc1[nH]c(=O)[nH]c1C(C)S(=O)(=O)c1ccc(C)cc1 (centres undefined)	?	-	-	-	-	-	-	?
CC(=O)[C@@]1(O)CC[C@H]2[C@@H]3C=C(Cl)C4=CC(=O)[C@@H]5C[C@@H]5[C@]4(C)[C@H]3CC[C@@]21C	.	-	.	.	.	.	.	.
CC1=NOC(=O)/C1=C\c1ccc(-c2cccc(Cl)c2)o1	13.4µM	?	-	?	50.1µM	?	-	7.64µM
O=C(NCC(c1cccs1)S(=O)(=O)c1cccs1)c1c(F)cccc1F (centres undefined)	.	.	-	.	-	.	.	.
C=CCn1c(SCC(=O)c2ccc(O)c(O)c2)nnc1-c1ccc(OC)cc1	28.2µM	-	.	.	-	17.1µM	-	?
COc1ccc(CN(C)c2ccc(-c3nc(C)no3)cc2[N+](=O)[O-])cc1	.	.	-	.	-	.	.	.
O=C(c1ccc2c(c1)OCCO2)N1CCN(c2nc(-c3cccs3)nc3ccccc23)CC1	.	.	.	.	-	.	.	.
O=C(Nc1ccc2c(c1)OCCO2)c1cnn2c1NC(=C1CC1)C=C2C(F)F	.	-	.	.	.	.	.	.
O=C(O)c1ccccc1SC1CC(=O)N(c2cccc3ccccc23)C1=O (centres undefined)	?	-	-	-	-	.	.	.
O=C(NCCCN1CCN(c2ccccc2F)CC1)c1cc2c(Cl)nc3ccccc3c2s1	.	.	-	.	-	.	.	.
O=C1NC(=O)/C(=C/c2cccn2-c2ccc(P(O)O)cc2)N1	.	-	.	.	.	.	.	.
Cc1ccccc1N=Cc1cc2c(cc1O)OC(N)=C(C#N)C2c1ccccc1 (centres undefined)	?	-	-	-	-	?	-	?
CCOC(=O)c1c(C)[nH]c(C)c1S(=O)(=O)N(C)CC(=O)N1CCN(c2cccc(Cl)c2)CC1	.	.	-	.	-	.	.	.
C=CCn1c(SCC(=O)c2ccc(O)c(O)c2)nnc1-c1ccc(C)cc1	?	-	.	.	-	19.2µM	-	?
COc1ccc(C(=O)COC(=O)/C=C/c2ccc(S(=O)(=O)Nc3cccc(S(N)(=O)=O)c3)cc2)cc1	-	-	-	-	-	.	.	.
CN1CCC(NC(=O)c2cnn3c2NC(=C2CC2)C=C3C(F)F)CC1	.	-	.	.	.	.	.	.
COc1ccc2c(c1OC)C(=O)O[C@H]2C1c2c(cc3c(c2OC)OCO3)CCN1C (some centres undefined)	.	-	-	-	.	.	.	.
CCN=C1S/C(=C\c2ccc(O)c(OCC)c2)C(=O)N1CC	-	-	-	-	-	.	.	.
O=C(NCC1(c2ccccc2)CCCC1)C(=O)Nc1cccc(Br)c1	.	.	-	.	-	.	.	.
Cc1ccc(C(=O)c2coc3c2C(=O)C(=O)c2ccccc2-3)cc1	-	-	-	-	-	.	.	.
CCOc1cc(/C=C2\C(=O)ON=C2c2ccccc2)cc(Br)c1O	?	-	-	.	?	?	-	?
CCOc1cc(C(N)=O)cc(Cl)c1OCc1ccccc1	-	?	-	-	-	.	.	.
NC(=O)c1cc[n+](CC2=C(C(=O)[O-])N3C(=O)[C@@H](NC(=O)Cc4cccs4)[C@@H]3SC2)cc1	.	.	-	-	.	.	.	.
O=C(c1ccc2c(=O)n(-c3ccccc3)c(=O)[nH]c2c1)N1CCN(Cc2cccs2)CC1	.	.	.	.	-	.	.	.
Cc1ccsc1CCN1C(=O)N(c2ccc(F)cc2)C(=O)C1CC(=O)Nc1ccccc1 (centres undefined)	.	.	-	.	-	.	.	.
Cc1ccc(C(=O)c2sc(Nc3ccccc3F)c(S(=O)(=O)c3ccccc3)c2N)c(C)c1	.	.	-	.	-	.	.	.

Screening results as filed in PubChem.
